Rows were chosen to be rich in hits. Some 2.9% of all compounds tested hit in one or more screens of this group.
MEKK3 PB1 HTS: MEKK3-MEK5 PB1 interaction, increase or decrease | AID 1529 | bead-based flow cytometry, Alexa488-MEK5 binding to MEKK3; actives lie on both sides; 0 = blocked by unlabeled MEK5, 100 = vehicle | Q99759 | binding response (% of control), % at 10 µM | 1.4% of 290,000 active;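 active means binding response more than 3 SD above or below the average of its plate-row segment, actives on both sides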;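 further: Alexa488 bead fluorescence after subtracting the streptavidin-only scavenger bead signal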
MEKK2wt PB1 HTS: raises or lowers MEK5 binding to wildtype human MEKK2 PB1 domain. bead flow cytometry, Alexa488-MEK5 binding to MEKK2 WT; actives lie on both sides. AID 1531. 1.1% of 290,000 active. Q9Y2U5. binding response (% of control), % at 10 µM; in the data active means binding response below about 67% or above about 130%
MEKK2mut PB1 HTS: signal of MEK5 binding to mutant human MEKK2 PB1 domain. percent response, % at 10 µM. 0.35% of 290,000 active. bead flow cytometry, Alexa488-MEK5 binding to MEKK2 mutant; in the data active means percent response above about 24%, passing the limit was not always enough
B2AR ag: activates human beta-2 adrenergic receptor causing internalization | response, % (test concentration not listed) | P07550 | Am2.2-beta2AR cells, FAP receptor internalization, flow cytometry | 0.43% of 340,000 active;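 active means response above a set limit, near 3 SD of response in nonfluorescent compounds, cut at about 42% in these data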
GRK2 inh: human GRK2 inhibition via aptamer displacement; P25098; bead flow cytometry, FAM-aptamer displacement from GRK2; inhibition of aptamer binding, % at 10 µM; 0.59% of 330,000 active;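 active means inhibition of aptamer binding above 40%, roughly 3 SD of noise, on plates passing a quality check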;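 further: median bead fluorescence of bound FAM aptamer so fluorescent compounds give negative values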
Target sequence (P25098 whole entry, looked up): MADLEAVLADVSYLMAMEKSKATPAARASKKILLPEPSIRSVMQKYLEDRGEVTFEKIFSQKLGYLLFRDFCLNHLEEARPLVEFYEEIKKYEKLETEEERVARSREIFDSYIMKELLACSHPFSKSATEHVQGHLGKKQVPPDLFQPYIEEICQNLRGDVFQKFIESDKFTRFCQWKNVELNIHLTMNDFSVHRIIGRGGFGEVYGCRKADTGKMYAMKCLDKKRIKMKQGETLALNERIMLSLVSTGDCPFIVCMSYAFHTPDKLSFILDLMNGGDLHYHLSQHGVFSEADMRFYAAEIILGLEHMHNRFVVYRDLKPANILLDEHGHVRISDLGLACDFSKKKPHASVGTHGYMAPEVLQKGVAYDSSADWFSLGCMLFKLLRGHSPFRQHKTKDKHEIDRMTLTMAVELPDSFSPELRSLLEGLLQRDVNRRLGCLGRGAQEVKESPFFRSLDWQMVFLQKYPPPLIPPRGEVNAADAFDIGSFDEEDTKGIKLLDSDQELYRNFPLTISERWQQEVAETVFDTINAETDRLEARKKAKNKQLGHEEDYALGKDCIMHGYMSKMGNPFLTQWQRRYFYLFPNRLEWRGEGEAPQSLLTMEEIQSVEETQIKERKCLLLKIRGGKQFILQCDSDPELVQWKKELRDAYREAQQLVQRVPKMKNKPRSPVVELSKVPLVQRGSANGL
GRK2 CP1: confirmation of human GRK2 inhibitors displacing RNA aptamer; aptamer displacement, % at 10 µM; 4% of 2,000 active; bead-bound GRK2, FAM-aptamer displacement, flow cytometry; shares compounds with GRK2 inh;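 active means aptamer displacement above 40%, near three times the noise of non-fluorescent compounds, on plates passing quality checks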;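 further: negative values mostly reflect intrinsic compound fluorescence rather than true enhancement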
FAM quench CP1: aptamer fluorescence quenching in GRK2 counter-screen; fluorescence response (% of DMSO), % at 10 µM; Carboxyfluorescein RNA aptamer on beads, flow cytometry quenching; hits give low values; shares compounds with GRK2 inh; 2,000 tested, under 10 active;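 active means compounds that quench the bead-bound fluorescent RNA probe, cutting fluorescence to under half of the solvent control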;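 further: counterscreen run without GRK2 so only probe quenching by compound is measured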
GRK2 confirm 2: human GRK2 inhibition confirmation, cherry pick 2. shares compounds with GRK2 inh. bead-bound GRK2, FAM-aptamer displacement, flow cytometry. inhibition of aptamer binding, % at 10 µM. 360 tested, under 10 active. AID 504782;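 active means inhibition of aptamer binding above 40%, about triple the noise seen with nonglowing compounds, on plates passing quality control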;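 further: negative values mostly come from compounds that fluoresce themselves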
FAM quench SP: quenches fluorescent RNA aptamer, GRK2 hit artifact. 360 tested, under 10 active. fluorescence response vs DMSO, % at 10 µM. carboxyfluorescein RNA aptamer beads, flow cytometry quenching; hits give low values. shares compounds with GRK2 inh. AID 588494;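 active means response vs DMSO under 50%, meaning signal dropped by over half, treated as fluorescence quencher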;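 further: labelled aptamer on streptavidin beads without GRK2 as a quench counter-screen; 100% = bead fluorescence of DMSO wells and lower means quenching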
Starred values were filed as active, the others as inactive.

What do the screens show for `Cc1oc(-c2ccc(Cl)cc2)nc1CN1CCCC(C(=O)NCc2ccco2)C1` (configuration not stated)?
MEKK3 PB1 HTS: 98; MEKK2wt PB1 HTS: 112; MEKK2mut PB1 HTS: 1; B2AR ag: -6; GRK2 inh: 3; GRK2 CP1: -2; FAM quench CP1: 97

How did CCCn1nnc(NC(=O)c2ccc(-c3cccc(Cl)c3)o2)n1 do in these assays?
MEKK3 PB1 HTS: 100; MEKK2wt PB1 HTS: 97; MEKK2mut PB1 HTS: -2; B2AR ag: 0; GRK2 inh: 2

What do the screens show for `CN(C(=O)COC(=O)CCC(=O)c1ccc(F)cc1)C1CCCCC1`?
B2AR ag: 0; GRK2 inh: 1

Results for CCCC1=NN(c2ccc([N+](=O)[O-])cc2)C(=O)/C1=C\N(C)C ?
MEKK3 PB1 HTS: 94; MEKK2wt PB1 HTS: 99; MEKK2mut PB1 HTS: 1; B2AR ag: -1; GRK2 inh: 2

Results for CCc1noc(C)c1C(=O)NNC(=O)c1ccc(N(CC)CC)cc1 ?
B2AR ag: 3; GRK2 inh: 3

How did Cc1ccc(NC(=O)COC(=O)C2(CC(=O)NC(C)(C)C)CCCC2)cc1C do in these assays?
B2AR ag: 4; GRK2 inh: 20; GRK2 CP1: -1; FAM quench CP1: 99

What do the screens show for `CCOc1ccc(C(C)NC(=O)C2CCC2)cc1` (configuration not stated)?
MEKK3 PB1 HTS: 79; MEKK2wt PB1 HTS: 98; MEKK2mut PB1 HTS: -1; B2AR ag: 2; GRK2 inh: 100*; GRK2 confirm 2: -10; FAM quench SP: 101

What do the screens show for `Cc1ccc2cc(CN(C(=O)c3ccco3)c3ccccc3C)c(=O)[nH]c2c1`?
MEKK3 PB1 HTS: 104; MEKK2wt PB1 HTS: 100; MEKK2mut PB1 HTS: 14; B2AR ag: -1; GRK2 inh: 76*; GRK2 CP1: -3; FAM quench CP1: 98

What do the screens show for `O=C(NCC1CC1)C1(C(F)(F)F)C/C(=C\Cc2ccccc2)CCCO1` (configuration not stated)?
MEKK3 PB1 HTS: 104; MEKK2wt PB1 HTS: 105; MEKK2mut PB1 HTS: 5; B2AR ag: 30; GRK2 inh: 2

How did CC(NC(=O)c1ccc(C(C)(C)C)cc1)C(c1cccs1)N1CCOCC1 (configuration not stated) do in these assays?
MEKK3 PB1 HTS: 97; MEKK2wt PB1 HTS: 100; MEKK2mut PB1 HTS: 3; B2AR ag: 4; GRK2 inh: 53*; GRK2 confirm 2: 5; FAM quench SP: 102

Results for CN1CCOC(=O)/C1=N/Nc1cc(Cl)ccc1Cl ?
MEKK3 PB1 HTS: 101; MEKK2wt PB1 HTS: 101; MEKK2mut PB1 HTS: -1; B2AR ag: -1; GRK2 inh: 57*; GRK2 CP1: -6; FAM quench CP1: 96

Results for CCN(C(=O)CCCCC(=O)N(CC)c1ccccc1)c1ccccc1 ?
B2AR ag: -1; GRK2 inh: 3

Results for Cc1ccc(S(=O)(=O)NCCC(=O)Nc2nnc(C)s2)cc1 ?
MEKK3 PB1 HTS: 108; MEKK2wt PB1 HTS: 107; MEKK2mut PB1 HTS: 13; B2AR ag: -5; GRK2 inh: 100*; GRK2 CP1: 3; FAM quench CP1: 102

What do the screens show for `Cc1ccc(C(=O)n2nnc3ccccc32)cc1`?
MEKK3 PB1 HTS: 104; MEKK2wt PB1 HTS: 103; MEKK2mut PB1 HTS: 5; GRK2 inh: 0

What do the screens show for `Cc1ccc(S(=O)(=O)N2CCOCC2)cc1C(=O)N(Cc1nnc(-c2ccccc2Cl)o1)C1CC1`?
MEKK3 PB1 HTS: 102; MEKK2wt PB1 HTS: 105; MEKK2mut PB1 HTS: 5; B2AR ag: 5; GRK2 inh: 44*; GRK2 confirm 2: -2; FAM quench SP: 100

Results for Cc1ccc(Cl)cc1NC(=O)COC(=O)c1ccccc1O ?
MEKK3 PB1 HTS: 104; MEKK2wt PB1 HTS: 106; MEKK2mut PB1 HTS: 7; B2AR ag: -12; GRK2 inh: 85*; GRK2 CP1: -5; FAM quench CP1: 98

What do the screens show for `CCC(C)c1ccc(NC(=O)NCCN2CCCCC2)cc1` (configuration not stated)?
MEKK3 PB1 HTS: 101; MEKK2wt PB1 HTS: 111; MEKK2mut PB1 HTS: 3; B2AR ag: 7; GRK2 inh: 0

Results for Cn1c(=O)[nH]c(=O)c2c1nc(Br)n2CC(O)COc1ccccc1 (configuration not stated) ?
MEKK3 PB1 HTS: 100; MEKK2wt PB1 HTS: 102; MEKK2mut PB1 HTS: -1; B2AR ag: -8; GRK2 inh: 75*; GRK2 CP1: -4; FAM quench CP1: 102

Results for CCc1ccccc1NC(=O)CCS(=O)(=O)c1ccc2c(c1)CCCN2C(C)=O ?
MEKK3 PB1 HTS: 99; MEKK2wt PB1 HTS: 96; MEKK2mut PB1 HTS: -2; B2AR ag: 3; GRK2 inh: 61*; GRK2 CP1: 1; FAM quench CP1: 100; GRK2 confirm 2: 17; FAM quench SP: 100

Results for O=C(O)CNS(=O)(=O)c1ccc2c3c(cccc13)C(=O)N2 ?
MEKK3 PB1 HTS: 99; MEKK2wt PB1 HTS: 97; MEKK2mut PB1 HTS: -1; B2AR ag: 9; GRK2 inh: 78*; GRK2 CP1: -1; FAM quench CP1: 100

Results for CCOc1ccc(-c2nnn(CC(=O)Nc3cccc(OC)c3)n2)cc1OCC ?
MEKK3 PB1 HTS: 104; MEKK2wt PB1 HTS: 99; MEKK2mut PB1 HTS: 4; B2AR ag: 3; GRK2 inh: 3

What do the screens show for `Cc1ccccc1Nc1nnc(SCc2cc(=O)n3ccsc3n2)s1`?
MEKK3 PB1 HTS: 103; MEKK2wt PB1 HTS: 104; MEKK2mut PB1 HTS: 6; B2AR ag: -3; GRK2 inh: 0

What do the screens show for `Clc1ccc2c(N/N=C/c3cccc(Br)c3)ccnc2c1`?
MEKK3 PB1 HTS: 88; MEKK2wt PB1 HTS: 121; MEKK2mut PB1 HTS: 1; B2AR ag: 46*; GRK2 inh: 73*; GRK2 CP1: 0; FAM quench CP1: 93

What do the screens show for `CCc1ccc(/C([O-])=C(/C(=S)NCCN2CCOCC2)[n+]2ccccc2)cc1`?
MEKK3 PB1 HTS: 99; MEKK2wt PB1 HTS: 100; MEKK2mut PB1 HTS: -4; B2AR ag: -2; GRK2 inh: 72*; GRK2 CP1: -5; FAM quench CP1: 104

Results for S=C(NCCc1ccccc1)N1CCc2ccccc2C1 ?
MEKK3 PB1 HTS: 89; MEKK2wt PB1 HTS: 80; MEKK2mut PB1 HTS: -13; B2AR ag: -5; GRK2 inh: 95*; GRK2 CP1: -8; FAM quench CP1: 100

How did Cc1ncoc1C(=O)NC1CCCc2c1cnn2-c1ccc(C(C)(C)C)cc1 (configuration not stated) do in these assays?
MEKK3 PB1 HTS: 99; MEKK2wt PB1 HTS: 96; MEKK2mut PB1 HTS: 1; B2AR ag: 21

Assay outcomes as filed in PubChem BioAssay.
